Test results reported in the supplement of paper PMC11732987, “Enantioselective OTUD7B fragment discovery through chemoproteomics screening and high-throughput optimisation” (Communications Chemistry, 2025).

Columns and labels:
Assay in all cases: log2 ratio of Biotin-Ahx-Ub-VS probe labelling (fragment/DMSO); higher = less target engagement (more negative = stronger competition), active = hit call of the paper (q ≤ 0.05, log2 ratio ≤ -1)
Conditions in all cases: compound concentration: 200 uM; treatment time: 3 h
USP34 = USP34 (UniProt Q70CQ2)
Procedure, shortened: (§1)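 Each value is an average log2 ratio of fragment to vehicle, tested by unpaired t-test. The underlying Spectronaut label-free quantities were global-median-normalised, and only proteins with ≥2 unique peptides were included. Triplicate HEK293T lysate samples (495 µg) were exposed to fragment at 200 µM or vehicle for 3 h, then to Biotin-Ahx-Ub-VS at 0.5 µM final for 1 h, before NeutrAvidin enrichment of labelled DUBs, LysC and trypsin digestion, and diaPASEF LC-MS/MS.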

USP36 = target: T1, USP36 (UniProt Q9P275)
T1 sequence (whole entry): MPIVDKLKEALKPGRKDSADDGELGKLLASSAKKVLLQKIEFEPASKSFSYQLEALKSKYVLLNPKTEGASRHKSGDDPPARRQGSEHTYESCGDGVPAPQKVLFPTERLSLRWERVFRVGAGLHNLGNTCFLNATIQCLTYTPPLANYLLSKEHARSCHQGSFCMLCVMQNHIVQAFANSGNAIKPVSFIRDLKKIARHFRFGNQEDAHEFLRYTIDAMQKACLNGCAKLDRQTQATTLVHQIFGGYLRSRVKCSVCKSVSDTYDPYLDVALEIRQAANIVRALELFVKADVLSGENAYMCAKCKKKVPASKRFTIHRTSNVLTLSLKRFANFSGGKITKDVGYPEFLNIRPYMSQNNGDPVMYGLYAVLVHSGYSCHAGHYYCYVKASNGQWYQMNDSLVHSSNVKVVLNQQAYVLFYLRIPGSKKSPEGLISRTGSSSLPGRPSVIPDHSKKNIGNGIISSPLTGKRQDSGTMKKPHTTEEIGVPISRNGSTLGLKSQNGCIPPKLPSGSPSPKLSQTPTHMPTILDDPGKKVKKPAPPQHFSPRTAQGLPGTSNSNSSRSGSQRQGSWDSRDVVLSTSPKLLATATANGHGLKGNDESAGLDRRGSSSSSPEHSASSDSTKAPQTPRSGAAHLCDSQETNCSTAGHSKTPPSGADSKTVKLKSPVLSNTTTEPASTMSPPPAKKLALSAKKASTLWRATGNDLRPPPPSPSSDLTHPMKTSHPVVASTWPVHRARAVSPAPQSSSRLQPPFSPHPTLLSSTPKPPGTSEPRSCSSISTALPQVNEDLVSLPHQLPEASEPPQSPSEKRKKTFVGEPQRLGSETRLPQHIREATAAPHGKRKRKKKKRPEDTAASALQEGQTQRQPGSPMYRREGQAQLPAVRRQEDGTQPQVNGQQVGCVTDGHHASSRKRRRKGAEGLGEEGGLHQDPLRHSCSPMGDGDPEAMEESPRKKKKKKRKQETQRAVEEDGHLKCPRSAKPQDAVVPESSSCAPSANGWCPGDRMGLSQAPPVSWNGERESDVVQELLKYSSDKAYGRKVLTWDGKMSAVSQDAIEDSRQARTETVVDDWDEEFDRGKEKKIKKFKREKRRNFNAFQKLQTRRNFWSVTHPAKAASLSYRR
Procedure, shortened: as §1

USP38 = target: T2, USP38 (UniProt Q8NB14)
T2 sequence (whole entry): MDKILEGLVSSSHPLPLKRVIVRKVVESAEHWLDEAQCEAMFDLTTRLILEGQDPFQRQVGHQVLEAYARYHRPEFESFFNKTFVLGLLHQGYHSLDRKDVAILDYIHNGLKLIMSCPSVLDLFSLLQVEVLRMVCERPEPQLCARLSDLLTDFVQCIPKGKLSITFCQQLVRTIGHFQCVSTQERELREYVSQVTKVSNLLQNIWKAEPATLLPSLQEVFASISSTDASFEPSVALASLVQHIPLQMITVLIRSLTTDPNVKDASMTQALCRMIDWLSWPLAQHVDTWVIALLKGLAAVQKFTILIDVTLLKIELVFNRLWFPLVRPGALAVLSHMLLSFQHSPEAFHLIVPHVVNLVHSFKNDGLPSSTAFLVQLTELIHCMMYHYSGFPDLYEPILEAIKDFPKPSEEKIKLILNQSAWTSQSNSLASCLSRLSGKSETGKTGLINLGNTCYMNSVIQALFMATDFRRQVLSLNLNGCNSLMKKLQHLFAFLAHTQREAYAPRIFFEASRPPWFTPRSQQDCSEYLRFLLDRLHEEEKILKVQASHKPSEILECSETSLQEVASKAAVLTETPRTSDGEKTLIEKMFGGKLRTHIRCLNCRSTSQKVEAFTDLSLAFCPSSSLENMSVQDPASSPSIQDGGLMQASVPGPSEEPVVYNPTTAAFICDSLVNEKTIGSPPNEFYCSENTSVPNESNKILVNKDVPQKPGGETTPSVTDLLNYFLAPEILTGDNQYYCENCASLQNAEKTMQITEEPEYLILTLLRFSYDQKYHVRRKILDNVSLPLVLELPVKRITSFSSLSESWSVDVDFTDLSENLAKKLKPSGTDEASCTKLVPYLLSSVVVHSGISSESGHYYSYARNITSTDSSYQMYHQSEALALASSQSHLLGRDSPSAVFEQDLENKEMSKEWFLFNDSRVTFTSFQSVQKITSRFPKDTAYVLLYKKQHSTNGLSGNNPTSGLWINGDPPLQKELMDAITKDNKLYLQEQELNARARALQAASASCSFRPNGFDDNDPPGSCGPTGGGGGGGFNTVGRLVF
Procedure, shortened: as §1

USP39 = target: T3, USP39 (UniProt Q53GS9)
T3 sequence (whole entry): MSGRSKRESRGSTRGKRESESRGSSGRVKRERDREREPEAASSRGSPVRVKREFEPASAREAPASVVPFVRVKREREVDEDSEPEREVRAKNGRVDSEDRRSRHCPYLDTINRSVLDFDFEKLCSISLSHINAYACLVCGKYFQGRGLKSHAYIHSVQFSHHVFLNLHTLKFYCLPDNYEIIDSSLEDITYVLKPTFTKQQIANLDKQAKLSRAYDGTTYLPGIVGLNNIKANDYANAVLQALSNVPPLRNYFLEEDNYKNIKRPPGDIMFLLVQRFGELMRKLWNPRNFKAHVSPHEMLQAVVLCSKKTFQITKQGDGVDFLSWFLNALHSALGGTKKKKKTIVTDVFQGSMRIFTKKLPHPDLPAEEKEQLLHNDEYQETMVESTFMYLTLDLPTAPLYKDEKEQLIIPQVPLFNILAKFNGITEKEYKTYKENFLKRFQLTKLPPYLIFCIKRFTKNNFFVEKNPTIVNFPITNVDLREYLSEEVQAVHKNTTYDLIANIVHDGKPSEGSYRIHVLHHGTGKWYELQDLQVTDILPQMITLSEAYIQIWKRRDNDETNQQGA
Procedure, shortened: as §1

USP4 = target: T4, USP4 (UniProt Q13107)
T4 sequence (whole entry): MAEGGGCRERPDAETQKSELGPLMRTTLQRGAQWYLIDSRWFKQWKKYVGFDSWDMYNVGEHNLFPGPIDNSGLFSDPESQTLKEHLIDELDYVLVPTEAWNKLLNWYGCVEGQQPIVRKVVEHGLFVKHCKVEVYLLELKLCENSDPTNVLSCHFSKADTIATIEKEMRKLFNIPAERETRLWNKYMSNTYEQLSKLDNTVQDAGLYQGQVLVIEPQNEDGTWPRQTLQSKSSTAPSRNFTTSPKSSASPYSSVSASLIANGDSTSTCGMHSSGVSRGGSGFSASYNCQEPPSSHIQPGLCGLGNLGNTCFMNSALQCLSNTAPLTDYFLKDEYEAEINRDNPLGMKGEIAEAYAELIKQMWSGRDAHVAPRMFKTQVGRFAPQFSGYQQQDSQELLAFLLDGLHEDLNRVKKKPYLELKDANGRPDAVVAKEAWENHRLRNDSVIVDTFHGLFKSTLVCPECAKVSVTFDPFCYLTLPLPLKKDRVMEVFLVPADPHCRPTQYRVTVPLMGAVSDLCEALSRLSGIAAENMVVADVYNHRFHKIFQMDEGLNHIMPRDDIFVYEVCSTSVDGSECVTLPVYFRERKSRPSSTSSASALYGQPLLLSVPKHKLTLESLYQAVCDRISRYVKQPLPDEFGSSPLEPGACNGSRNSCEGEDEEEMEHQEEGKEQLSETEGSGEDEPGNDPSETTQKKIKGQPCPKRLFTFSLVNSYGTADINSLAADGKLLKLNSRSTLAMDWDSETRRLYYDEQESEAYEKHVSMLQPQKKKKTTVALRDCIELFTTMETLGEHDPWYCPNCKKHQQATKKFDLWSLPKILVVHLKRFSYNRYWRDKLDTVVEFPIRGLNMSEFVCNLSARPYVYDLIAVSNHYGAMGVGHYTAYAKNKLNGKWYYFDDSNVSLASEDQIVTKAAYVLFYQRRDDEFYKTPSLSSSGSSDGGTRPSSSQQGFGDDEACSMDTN
Procedure, shortened: as §1

Measured: log2 ratio of Biotin-Ahx-Ub-VS probe labelling

Chain of USP34 (Q70CQ2 whole entry, the tested form may be a part): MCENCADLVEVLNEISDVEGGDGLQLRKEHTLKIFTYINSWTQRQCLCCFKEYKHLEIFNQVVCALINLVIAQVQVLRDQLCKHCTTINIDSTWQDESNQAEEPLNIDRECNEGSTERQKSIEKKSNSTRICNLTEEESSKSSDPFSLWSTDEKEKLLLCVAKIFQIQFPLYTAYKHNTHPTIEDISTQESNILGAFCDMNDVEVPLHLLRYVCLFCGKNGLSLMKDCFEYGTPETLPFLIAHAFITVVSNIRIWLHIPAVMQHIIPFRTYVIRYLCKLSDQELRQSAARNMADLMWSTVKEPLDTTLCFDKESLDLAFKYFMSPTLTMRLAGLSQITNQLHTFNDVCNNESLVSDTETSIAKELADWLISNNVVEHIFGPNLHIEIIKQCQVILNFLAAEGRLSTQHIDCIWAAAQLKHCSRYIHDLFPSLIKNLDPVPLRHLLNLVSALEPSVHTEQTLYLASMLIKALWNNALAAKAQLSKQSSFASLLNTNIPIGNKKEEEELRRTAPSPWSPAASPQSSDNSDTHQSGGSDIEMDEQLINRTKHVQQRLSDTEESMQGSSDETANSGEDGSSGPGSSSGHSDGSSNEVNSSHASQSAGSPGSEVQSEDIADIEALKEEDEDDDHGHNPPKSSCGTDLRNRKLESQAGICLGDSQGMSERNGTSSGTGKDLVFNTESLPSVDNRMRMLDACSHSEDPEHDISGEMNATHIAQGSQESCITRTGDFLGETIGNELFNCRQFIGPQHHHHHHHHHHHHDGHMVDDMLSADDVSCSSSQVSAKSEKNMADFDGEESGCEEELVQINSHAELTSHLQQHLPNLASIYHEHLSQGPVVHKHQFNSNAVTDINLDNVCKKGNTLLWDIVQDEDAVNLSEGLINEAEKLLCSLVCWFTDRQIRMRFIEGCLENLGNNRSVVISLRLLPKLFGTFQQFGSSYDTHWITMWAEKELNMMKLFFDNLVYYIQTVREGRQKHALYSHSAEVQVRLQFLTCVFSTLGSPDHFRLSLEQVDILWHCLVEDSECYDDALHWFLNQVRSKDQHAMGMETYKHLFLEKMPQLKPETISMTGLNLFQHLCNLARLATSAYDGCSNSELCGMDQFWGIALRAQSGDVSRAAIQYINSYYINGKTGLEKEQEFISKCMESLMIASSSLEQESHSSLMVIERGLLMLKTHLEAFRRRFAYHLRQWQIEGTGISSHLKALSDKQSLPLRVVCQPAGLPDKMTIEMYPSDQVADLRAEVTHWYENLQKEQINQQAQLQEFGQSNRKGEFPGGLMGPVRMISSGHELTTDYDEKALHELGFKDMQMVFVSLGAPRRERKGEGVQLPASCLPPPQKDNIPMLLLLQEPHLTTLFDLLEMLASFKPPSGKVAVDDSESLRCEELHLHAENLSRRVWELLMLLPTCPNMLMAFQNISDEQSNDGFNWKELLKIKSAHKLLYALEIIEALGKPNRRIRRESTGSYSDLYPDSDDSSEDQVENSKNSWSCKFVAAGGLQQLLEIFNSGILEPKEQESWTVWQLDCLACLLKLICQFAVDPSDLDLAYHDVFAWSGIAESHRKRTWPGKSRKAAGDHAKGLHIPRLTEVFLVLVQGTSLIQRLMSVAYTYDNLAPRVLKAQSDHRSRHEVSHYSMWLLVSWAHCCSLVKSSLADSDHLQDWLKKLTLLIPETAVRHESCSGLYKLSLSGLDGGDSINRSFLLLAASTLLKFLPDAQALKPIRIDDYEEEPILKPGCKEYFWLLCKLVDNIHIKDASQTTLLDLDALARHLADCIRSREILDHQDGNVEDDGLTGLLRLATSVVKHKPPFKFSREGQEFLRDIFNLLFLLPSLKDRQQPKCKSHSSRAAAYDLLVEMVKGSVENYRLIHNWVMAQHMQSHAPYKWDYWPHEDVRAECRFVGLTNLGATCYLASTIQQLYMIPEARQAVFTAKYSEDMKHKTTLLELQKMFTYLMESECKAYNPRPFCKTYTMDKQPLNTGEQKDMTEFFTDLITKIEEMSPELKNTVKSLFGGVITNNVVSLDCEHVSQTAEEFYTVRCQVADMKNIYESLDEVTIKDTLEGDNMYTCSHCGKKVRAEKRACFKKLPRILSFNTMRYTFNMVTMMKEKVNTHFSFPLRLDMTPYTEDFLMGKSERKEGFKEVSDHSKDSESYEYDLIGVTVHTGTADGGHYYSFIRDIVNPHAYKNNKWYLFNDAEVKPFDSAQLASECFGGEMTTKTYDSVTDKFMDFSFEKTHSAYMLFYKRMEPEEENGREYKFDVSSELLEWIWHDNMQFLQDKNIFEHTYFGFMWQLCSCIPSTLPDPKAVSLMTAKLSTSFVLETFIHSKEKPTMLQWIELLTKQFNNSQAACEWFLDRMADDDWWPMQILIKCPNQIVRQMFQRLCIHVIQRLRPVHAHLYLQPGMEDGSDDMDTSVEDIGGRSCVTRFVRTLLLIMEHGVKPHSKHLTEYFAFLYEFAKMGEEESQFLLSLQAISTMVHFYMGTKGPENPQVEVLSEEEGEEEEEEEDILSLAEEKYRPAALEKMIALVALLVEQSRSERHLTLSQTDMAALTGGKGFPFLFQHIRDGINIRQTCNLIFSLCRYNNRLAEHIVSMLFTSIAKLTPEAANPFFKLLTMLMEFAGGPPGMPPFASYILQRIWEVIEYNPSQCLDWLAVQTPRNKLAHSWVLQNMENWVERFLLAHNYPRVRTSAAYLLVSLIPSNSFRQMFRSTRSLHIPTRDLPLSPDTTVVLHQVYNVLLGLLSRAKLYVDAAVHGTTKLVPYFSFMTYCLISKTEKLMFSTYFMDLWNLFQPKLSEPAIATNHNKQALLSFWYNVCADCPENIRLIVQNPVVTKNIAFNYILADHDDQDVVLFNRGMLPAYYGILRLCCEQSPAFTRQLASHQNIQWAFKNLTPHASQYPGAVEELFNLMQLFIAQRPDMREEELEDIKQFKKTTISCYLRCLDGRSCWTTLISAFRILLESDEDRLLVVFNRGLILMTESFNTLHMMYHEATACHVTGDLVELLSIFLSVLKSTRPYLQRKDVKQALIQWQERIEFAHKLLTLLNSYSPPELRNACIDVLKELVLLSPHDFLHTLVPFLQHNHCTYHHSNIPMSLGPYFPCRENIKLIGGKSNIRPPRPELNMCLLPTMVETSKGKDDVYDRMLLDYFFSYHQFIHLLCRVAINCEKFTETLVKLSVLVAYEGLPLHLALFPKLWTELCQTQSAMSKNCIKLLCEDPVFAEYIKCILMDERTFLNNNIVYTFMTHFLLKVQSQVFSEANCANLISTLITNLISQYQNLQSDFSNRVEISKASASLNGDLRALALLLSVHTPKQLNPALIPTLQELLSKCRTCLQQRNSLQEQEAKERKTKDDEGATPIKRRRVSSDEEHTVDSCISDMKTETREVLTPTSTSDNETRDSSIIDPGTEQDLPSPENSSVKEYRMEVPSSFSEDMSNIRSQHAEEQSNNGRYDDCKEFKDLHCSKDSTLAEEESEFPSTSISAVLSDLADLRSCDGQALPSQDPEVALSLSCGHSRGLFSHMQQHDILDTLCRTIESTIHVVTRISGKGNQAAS

Cc1noc(C)c1CNC(=O)CCl
inactive: USP34 -0.584 | USP36 -0.32 | USP38 -0.547 | USP39 0.303 | USP4 -0.608
